Bioassay records: PubChem, several laboratories
RAD52 anneal inh = RAD52 (human) annealing inhibition; P43351; recombinant RAD52 DNA annealing, FRET fluorescence; inhibition, % at 18.7 µM; 0.46% of 360,000 active; AID 651710;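 active = every replicate showing at least 50% inhibition; inconclusive = mean inhibition at least 50% but not in every replicate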
RAD54 inh = inhibitors of human RAD54 branch migration; AID 602329; inhibition, % at 10.4 µM; Q92698; RAD54 Holliday junction branch migration, FAM/BHQ fluorescence; 0.14% of 360,000 active;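 active = mean normalized replicate activity at least 40 and at least half of replicates scoring 40 or more; inconclusive = only one of the two criteria met; inactive = mean below 40 and under half of replicates reaching 40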;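 note: 0% = median of neutral control wells and 100% = median of positive control wells; inhibitors cause a drop in the FAM fluorescence signal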
NRP1-CendR mod = modulators of CendR peptide binding to human neuropilin-1 | FAM-RPARPAR peptide binding to NRP-1, fluorescence polarization | inhibition, % at 25 µM | 0.85% of 360,000 active;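 active = inhibition or corrected inhibition above about 18%, plus a signal ratio from 0.5 to 1.5, limit read from the data, passing the limit was not always enough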
miR-122 sensor = blocks miR-122 activity in Huh7 sensor cells; activation (reporter increase), % at 12.5 µM; Huh7 miR-122 Renilla luciferase sensor, 48 h; neutral wells = 0, positive control = 100; 0.3% of 340,000 active; AID 602342;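 active = mean replicate activation score at least 90 and every replicate individually at or above 90; inconclusive = only one of the two criteria met; inactive = neither criterion met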;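 note: higher luciferase means less miR-122 activity so hits act as miR-122 inhibitors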
DNA FID counter = displaces DNA intercalator in HCV helicase counter-screen. DNA fluorescent intercalator displacement, fluorescence. inhibition, % at 7.9 µM. 0.17% of 290,000 active. AID 1845; in the data active = inhibition above about 37%;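 note: 0% = vehicle and 100% = reference compound; higher means more ethidium bromide displaced from hairpin DNA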
N-glyco inh = blocks N-linked glycosylation in D54 reporter cells; D54 ERlucT glycosylation luciferase reporter, 24 h; percent of 100 nM tunicamycin response; reporter increase, % at 12.5 µM; 0.23% of 360,000 active; AID 588692;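 active = mean luciferase reporter signal, scaled so untreated is 0 and the glycosylation-blocking control 100, at or above a set limit in every replicate; inconclusive = mean reaches the limit but not every replicate does; inactive = mean below the limit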;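 note: luciferase carries N-glycosylation sites so blocking glycosylation raises the light; 0% = median of neutral control wells and 100% = median of 100 nM tunicamycin wells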
* hit, by the source's call; i = inactive; ? = inconclusive; . = no result given; [ ] = another dose, or the depositor's remark. An excerpt weighted towards active compounds, which were near 1.5% of everything screened.

SMILES	RAD52 anneal inh	RAD54 inh	NRP1-CendR mod	miR-122 sensor	DNA FID counter	N-glyco inh
C/C=C/c1ccc(C2[C@@H]3CN(Cc4nccs4)C[C@H]2N3)cc1 (stereo not given in full)	23	.	.	.	.	.
O=C(Cc1ccccc1)N1CCCCN2[C@@H](CO)[C@@H](c3ccc(C#Cc4ccccc4)cc3)[C@@H]2C1	-5	-17	.	-7[16.7 µM]	.	.
COc1ccc(-c2ccc3c(c2)CN(c2cccc(Cl)c2)Cc2cnnn2-3)cc1	-10	-2	10	0	.	0
CC(C)NC(=O)N1[C@@H]2Cn3c(ccc(-c4cccc(C(=O)N(C)C)c4)c3=O)[C@H]1[C@@H](C(=O)O)[C@@H]2CO	11	0	.	.	.	.
COC(=O)C1=C(c2ccc(OC(F)(F)F)cc2)C[C@@H]2CC[C@H]1N2C(=O)N1CCC(C)CC1	7	2	29*	-1	.	-3
Oc1ccc(/C=N/NP(=S)(c2ccccc2)c2ccccc2)cc1	.	5	-16	96*	3	1
O=S(=O)(NC1CCCCCCC1)OCC(Cl)(Cl)Cl	-5	1	22*	10	-12	-1
N#Cc1cccc(-c2ccc([C@@H]3[C@H]4CN(C(=O)Cc5ccncc5)CCCCN4[C@H]3CO)cc2)c1	-28	-4	.	18[16.7 µM]	.	.
COC(=O)C1=C(c2ccc(C(C)=O)cc2)C[C@@H]2CC[C@H]1N2C(=O)N1CCC(O)CC1	-6	1	29*	3	.	4
COC(=O)C1=C(c2ccc(F)cc2F)C[C@@H]2CC[C@H]1N2C(=O)N1CCCCC1	-10	-8	22*	-5	.	0
CCCNC(=O)N1[C@@H]2c3ccc(-c4ccccc4OC)c(=O)n3C[C@H]1[C@H](CO)[C@H]2C(=O)O	-1	6	.	-4[16.7 µM]	.	.
COC(=O)C1=C(c2cc3ccccc3s2)C[C@@H]2CC[C@H]1N2C(=O)NC1CC1	.	-7	-27	-9	.	-3
COC(=O)[C@H]1[C@H](CO)[C@H]2Cn3c(ccc(-c4cccc(OC)c4)c3=O)[C@@H]1N2C(=O)c1ccccc1F	10	-5	.	1[16.7 µM]	.	.
O=C(Cc1ccccc1)N1CCCCN2[C@H](CO)[C@H](c3ccc(C#CC4(O)CCCC4)cc3)[C@H]2C1	8	-1	.	-1[16.7 µM]	.	.
CCc1ccc(N2C(=O)NC(=O)/C(=C\C=C\c3ccco3)C2=O)cc1	i	-38	-171	-1	-19	46*
CN(C)CC#Cc1ccc([C@@H]2[C@@H](CO)N3CCCCN(C(=O)Cc4ccccn4)C[C@@H]23)cc1	37	-6	.	-6[16.7 µM]	.	.
c1ccc2c(CN3CCOCC3)c[nH]c2c1	-3	-6	-1	6	-4	0
CN1CCc2cc(O)cc3c2[C@H]1Cc1ccc(O)c(O)c1-3	95*	39	2	-3	.	-8
CC12CCC3C(CCC4(O)CC(O)CCC34C=O)C1(O)CCC2C1=CC(=O)OC1 (stereo not given)	-7	.	7	96*	.	-16
COC(=O)C1=C(c2ccc(F)cc2OCc2ccccc2)C[C@@H]2CC[C@H]1N2C(=O)NCCNC(C)=O	10	-11	30*	-5	.	3
COc1ccc(C#Cc2ccc([C@@H]3[C@@H](CO)N4CCCCN(C(=O)Cc5ccncc5)C[C@H]34)cc2)cc1	-89	-15	.	29[16.7 µM]	.	.
COC(=O)C1=C(c2cccc(C#N)c2)C[C@@H]2CC[C@H]1N2C(=O)NCCc1ccccc1	-2	-1	26*	4	.	2
CC1(C)C2CC=C(CN3CCOCC3)C1C2 (stereo not given)	2	-1	-9	-8	91*	0
N#Cc1cccc(-c2ccc([C@@H]3[C@@H](CO)N4CCCCN(C(=O)Cc5cccnc5)C[C@@H]34)cc2)c1	-35	6	.	-6[16.7 µM]	.	.
CNC(=O)c1cccn(Cc2ccc(C(F)(F)F)cc2)c1=O	-4	.	10	-4	2	34*
SMILES	RAD52 anneal inh	RAD54 inh	NRP1-CendR mod	miR-122 sensor	DNA FID counter	N-glyco inh
O=C(Cc1ccccc1)N1CCCCN2[C@H](CO)[C@H](c3ccc(C#Cc4ccccc4)cc3)[C@@H]2C1	-12	-10	.	-5[16.7 µM]	.	.
COC(=O)C1=C(c2cc3ccccc3s2)C[C@@H]2CC[C@H]1N2C	4	1	22*	4	.	1
COc1ccc(C(=O)C23CN4CN(CN(C4)C2)C3)cc1	-5	2	-13	-6	7	2
Cc1ccccc1S(=O)(=O)N1[C@@H]2Cn3c(ccc(-c4cccnc4)c3=O)[C@H]1[C@@H](C(=O)O)[C@@H]2CO	1	-3	.	0[16.7 µM]	.	.
Cc1ccc(N2C(=O)NC(=O)/C(=C/C=C/c3ccco3)C2=O)cc1	.	.	-70	.	-23	?
Cc1cc(C)cc(N2C(=O)NC(=O)/C(=C\C=C\c3ccco3)C2=O)c1	-78	.	-118	-3	-25	56*
CC12CCC3c4ccc(OP(=O)(N5CC5)N5CC5)cc4CCC3C1CCC2=O (stereo not given)	-11	-8	26*	.	.	-1
COc1ccc(OC(=O)N(C)C[C@H]2OCc3ccccc3-c3c(n(C)c4ccccc34)C(=O)N([C@H](C)CO)C[C@@H]2C)cc1	-4	.	.	.	.	.
COC(=O)[C@@H]1[C@@H](CO)[C@@H]2Cn3c(cccc3=O)[C@H]1N2C(=O)C1CCC1	-14	-6	.	1[16.7 µM]	.	.
C[C@]12CC[C@H]3[C@@H](CC[C@]4(O)C[C@@H](O)CC[C@]34C=O)[C@@]1(O)CC[C@@H]2C1=CC(=O)OC1	6	-10	1	1	.	-19
CN(C)C(=O)Oc1ccc(C(=O)c2ccccc2)cc1	-10	3	5	5	-9	-1
COC(=O)C1=C(c2ccc(F)cc2F)C[C@@H]2CC[C@H]1N2C(=O)N1CCCC1	-4	-3	28*	4	.	-2
CCCN1[C@@H]2Cn3c(ccc(-c4ccc(F)cc4)c3=O)[C@H]1[C@@H](C(=O)OC)[C@@H]2CO	53*	4	.	5[16.7 µM]	.	.
C/C=C/c1ccc(C2[C@@H]3CN(Cc4cocn4)C[C@H]2N3)cc1 (stereo not given in full)	56*	.	.	.	.	.
CC=Cc1ccc2n(c1=O)C[C@H]1[C@H](CO)[C@@H](C(=O)OC)[C@@H]2N1S(=O)(=O)c1cccc(C)c1 (mixture of isomers)	4	6	.	.	.	.
CCN(CC)C(=O)c1ccc(NC(=O)COc2ccc([N+](=O)[O-])cc2Cl)cc1	.	5	31*	-1	-7	-1
COc1cc2c(cc1O)[C@@H]1Cc3ccc(OC)c(O)c3CN1CC2	17	7	11	24	.	11
CCC(=O)N1[C@@H]2c3ccc(-c4ccc(F)cc4)c(=O)n3C[C@H]1[C@H](CO)[C@H]2C(=O)OC	4	7	.	.	.	.
CNC(=O)c1cccn(Cc2cc(C(F)(F)F)cc(C(F)(F)F)c2)c1=O	-5	.	7	.	-4	19
COC(=O)C1=C(c2ccc(F)cc2F)C[C@@H]2CC[C@H]1N2C(=O)N1CCOCC1	-9	-1	16	1	.	1
CC=Cc1ccc2n(c1=O)C[C@H]1[C@H](CO)[C@@H](C(=O)O)[C@@H]2N1S(=O)(=O)c1ccccc1C (mixture of isomers)	11	-3	.	3[16.7 µM]	.	.
CCCN1CCc2cc(O)cc3c2[C@H]1Cc1ccc(O)c(O)c1-3	96*	63*	5	-7	.	-3
